PABP FP inh: blocks human PABP binding to poly(A) RNA. P11940. fluorescence polarization. inhibition, % at 35 µM. hit rate 1% among 290,000;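 note: calls also rest on retests at 20 µM and on dose response follow-up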
Target sequence (P11940 whole entry, looked up): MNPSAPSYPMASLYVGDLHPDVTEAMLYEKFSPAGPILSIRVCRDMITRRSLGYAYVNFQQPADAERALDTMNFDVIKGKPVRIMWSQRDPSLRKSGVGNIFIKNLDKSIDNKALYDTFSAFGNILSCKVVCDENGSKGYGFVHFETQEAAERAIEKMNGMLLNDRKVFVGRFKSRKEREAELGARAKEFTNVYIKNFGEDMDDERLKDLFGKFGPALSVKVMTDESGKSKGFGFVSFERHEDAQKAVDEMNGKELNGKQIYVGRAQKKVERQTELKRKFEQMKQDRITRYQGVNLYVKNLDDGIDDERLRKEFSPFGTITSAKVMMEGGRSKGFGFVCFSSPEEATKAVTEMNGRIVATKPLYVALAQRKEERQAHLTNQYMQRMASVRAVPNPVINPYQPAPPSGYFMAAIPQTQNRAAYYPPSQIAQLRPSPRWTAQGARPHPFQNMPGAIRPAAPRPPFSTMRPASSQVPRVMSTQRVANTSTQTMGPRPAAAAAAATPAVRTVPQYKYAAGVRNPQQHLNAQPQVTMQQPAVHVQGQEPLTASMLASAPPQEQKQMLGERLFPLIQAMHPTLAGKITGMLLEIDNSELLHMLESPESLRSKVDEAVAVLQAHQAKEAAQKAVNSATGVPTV
PERK inhibitor: inhibitors of human PERK kinase; Q9NZJ5; CHO PERK-DD fusion, SEAP luminescence translation reporter; inhibition, % at 5.6 µM; hit rate 0.17% among 220,000; AID 1416;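 active = inhibition above the mean inhibition of all tested compounds plus 3 SD, set separately per screening campaign, cut at about 2.9% in these data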;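 note: PERK kinase domain activated by AP20187 dimerizer at 100 nM; 0% = DMSO with dimerizer and 100% = rapamycin at 8.4 µM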
eIF4E-4G inh: blocks eIF4E binding to eIF4G; P63073+Q04637; TR-FRET eIF4E-eIF4GI(517-606) binding, 2 h; inhibition, % at 21.7 µM; hit rate 0.37% among 220,000; AID 782;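 active = inhibition above about 30%, limit read from the data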;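 note: 0% = full FRET control wells and 100% = background wells lacking eIF4GI fragment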
eIF4H inh: inhibitors of RNA binding by human eIF4H; Q15056; eIF4H fluorescence polarization binding assay; inhibition, % at 35 µM; hit rate 0.94% among 290,000; AID 2012;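 note: calls also rest on retests at 20 µM and on dose response follow-up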
PABP1 MLLE inh: blocks PAM2 peptide binding to the PABP1 MLLE domain; GST-MLLE / FITC-PAM2 fluorescence polarization; inhibition, % at 20 µM; hit rate 0.36% among 360,000; AID 588489; in the data active = inhibition above about 35%, passing the limit was not always enough;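 note: plate controls were DMSO wells with GST-MLLE for no effect and wells lacking GST-MLLE protein for full effect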
Numbers without * were called inactive; [ ] = another dose, or the depositor's remark. This is a sample that favours compounds with a hit; in the whole collection about 1.6% have one here. Unless noted, the rule behind the calls is not given here.

Results for Cn1c(COc2ccc(Cl)cc2)nnc1SCC(=O)NC1CC1 ?
PABP1 MLLE inh: -71

How did NC(=O)c1c(NC(=O)Cn2nc(C(=O)O)c3ccccc3c2=O)sc2c1CCC2 do in these assays?
PABP FP inh: 3.6*; PERK inhibitor: 0; eIF4E-4G inh: 9; eIF4H inh: inconclusive; PABP1 MLLE inh: -1

Results for Fc1ccc(C2Nc3cccc4cccc(c34)N2)cc1 ?
PABP FP inh: 40*; eIF4H inh: 53*; PABP1 MLLE inh: 5

Results for CCC1(C)Cc2nc3sc(C(=O)O)c(N)c3cc2CO1 (stereo unspecified) ?
PABP FP inh: 71*; PERK inhibitor: 0; eIF4E-4G inh: -2; eIF4H inh: 12*; PABP1 MLLE inh: -6

What do the screens show for `CCN(CC)CCSC(=O)C(c1ccccc1)c1ccccc1`?
PABP1 MLLE inh: 47*

What do the screens show for `CCN(CCNS(=O)(=O)c1ccc2[nH]c(=O)sc2c1)c1ccccc1`?
PABP FP inh: -11; PERK inhibitor: 1; eIF4E-4G inh: -1; eIF4H inh: 6; PABP1 MLLE inh: -23

How did CCCNC(=O)c1ccc2c(=O)n(Cc3ccco3)c(=S)[nH]c2c1 do in these assays?
PABP FP inh: 99*; PERK inhibitor: 1; eIF4E-4G inh: -7; eIF4H inh: 91*; PABP1 MLLE inh: -62

Results for Cc1ccc(NC(=O)c2cc3c(s2)CCCC3)cc1 ?
PABP FP inh: 6; PERK inhibitor: 0; eIF4E-4G inh: -5; eIF4H inh: -4; PABP1 MLLE inh: -8

Results for CCN(CC)CCCN1C(=O)CSC1c1ccc([N+](=O)[O-])cc1 (stereo unspecified) ?
PABP FP inh: 8; PERK inhibitor: 1; eIF4E-4G inh: 2; eIF4H inh: -14; PABP1 MLLE inh: 42*

How did O=C(Cn1cnc2ccccc2c1=O)N(Cc1ccco1)c1ccc(O)cc1 do in these assays?
PABP FP inh: 3; PERK inhibitor: -1; eIF4E-4G inh: 4; eIF4H inh: -9; PABP1 MLLE inh: -7

Results for CC(=O)Nc1c(N)c2ccccc2oc1=O ?
PABP FP inh: 3; PERK inhibitor: 0; eIF4E-4G inh: -4; eIF4H inh: -4; PABP1 MLLE inh: -1

What do the screens show for `Cc1cc(NC(=O)c2cccnc2)ccc1NC(=O)c1ccco1`?
PABP FP inh: -7; PERK inhibitor: -1; eIF4E-4G inh: 3; eIF4H inh: -11; PABP1 MLLE inh: 5

What do the screens show for `O=C(O)C1Sc2[nH]c(=O)sc2C2c3cc(Cl)ccc3OC(=O)C12` (stereo unspecified)?
PABP FP inh: 74*; PERK inhibitor: 0; eIF4E-4G inh: 10; eIF4H inh: 14; PABP1 MLLE inh: 15

Results for CC(=O)c1cccc(NC(=S)NC(=O)c2ccccc2C)c1 ?
PABP FP inh: 5; PERK inhibitor: 0; eIF4E-4G inh: 0; eIF4H inh: 6; PABP1 MLLE inh: 22

Results for Cc1nnc(N2C(=O)c3oc4ccccc4c(=O)c3C2c2ccco2)s1 (stereo unspecified) ?
PABP FP inh: 10; PERK inhibitor: 3; eIF4E-4G inh: 6; eIF4H inh: 22; PABP1 MLLE inh: 48*

How did COc1ccc(Nc2nc3ccccc3n3nnnc23)cc1 do in these assays?
PABP FP inh: 14; PERK inhibitor: 0; eIF4E-4G inh: 5; eIF4H inh: 9; PABP1 MLLE inh: 6

Results for O=C(/C=C/c1ccco1)OCc1nnc(-c2ccc(Cl)cc2)o1 ?
PABP FP inh: active; PERK inhibitor: 2; eIF4E-4G inh: 6; eIF4H inh: 57*; PABP1 MLLE inh: -5

How did Cc1ccc(C2(CCNS(=O)(=O)c3ccc(C)cc3)CCOC(C(C)C)C2)cc1 (stereo unspecified) do in these assays?
PABP FP inh: -9; PERK inhibitor: 0; eIF4E-4G inh: -3; eIF4H inh: -11; PABP1 MLLE inh: -4

What do the screens show for `COC(=O)c1cccc(NC(=O)CSc2nc(O)c(-c3ccccc3)c(=O)[nH]2)c1`?
PABP FP inh: 37*; PERK inhibitor: 1; eIF4E-4G inh: 2; eIF4H inh: inconclusive; PABP1 MLLE inh: 29

Results for CCOc1ccc(S(=O)(=O)Nc2cccc(C(=O)N3CCN(C(C)=O)CC3)c2)cc1 ?
PABP1 MLLE inh: 10

Results for COc1ccc(S(=O)(=O)NCC2CCC(C(=O)NCc3ccc(F)cc3)CC2)cc1 (stereo unspecified) ?
PABP FP inh: -3; eIF4H inh: -13; PABP1 MLLE inh: 4

Results for C[C@H](CO)N1C[C@H](C)[C@@H](CN(C)C)Oc2c(NS(=O)(=O)c3cn(C)cn3)cccc2C1=O ?
PABP1 MLLE inh: -2

Results for N#Cc1c(N)sc(=S)c2c1CCCC2 ?
PABP FP inh: inconclusive; PERK inhibitor: 0; eIF4E-4G inh: 12; eIF4H inh: inconclusive; PABP1 MLLE inh: 48*

What do the screens show for `Cc1cc(C)cc(N(CC(=O)NC2CCCCC2)C(=O)c2csnn2)c1`?
PABP FP inh: 4; eIF4H inh: -1; PABP1 MLLE inh: 12

Results for CC(C)C(NC(=O)c1cccs1)C(=O)NC1=NCCS1 (stereo unspecified) ?
PABP FP inh: -6; PERK inhibitor: 0; eIF4E-4G inh: 4; eIF4H inh: 3; PABP1 MLLE inh: 42*

How did CCO/C=C/C(O)(CNC(=O)c1ccc(C(C)(C)C)cc1)C(F)(F)F (stereo unspecified) do in these assays?
PABP FP inh: active; PERK inhibitor: 1; eIF4E-4G inh: -3; eIF4H inh: 99; PABP1 MLLE inh: -11

Results for Fc1ccc(NC(=S)Nc2ccc(Br)cc2)cc1 ?
PABP FP inh: 2; PERK inhibitor: 1; eIF4E-4G inh: -3; eIF4H inh: 1; PABP1 MLLE inh: 40*

How did Cc1ccccc1-n1c(O)cc(=O)[nH]c1=S do in these assays?
PABP FP inh: 22; PERK inhibitor: 2; eIF4E-4G inh: 6; eIF4H inh: 53*; PABP1 MLLE inh: 19

What do the screens show for `O=C1NC(=Nc2ccc(O)cc2)S/C1=C\C=C\c1ccco1`?
PABP FP inh: 94*; PERK inhibitor: 1; eIF4E-4G inh: 6; eIF4H inh: 83*; PABP1 MLLE inh: -40

How did CC(C)(C)C1CCC2(CC1)NC(=S)N(c1ccccc1)N2 (stereo unspecified) do in these assays?
PABP FP inh: -10; PERK inhibitor: 1; eIF4E-4G inh: -1; eIF4H inh: -9; PABP1 MLLE inh: -37

Results for O=C(CSc1nccn(-c2ccc(Br)cc2)c1=O)Nc1ccccc1F ?
PABP1 MLLE inh: 35

Compound activity deposited in PubChem by several laboratories.
